Laboratory results from the supplement of paper PMC6411743.
± gives the standard deviation of the averaged measurements. About 6,500 targets were measured; listed, in parts, are those with the largest changes and a random draw of the rest.

How the values were obtained:
Assay in all cases: NP40-soluble protein abundance relative to vehicle (solubility fold change) (ratio); higher = more soluble protein in presence of ATP
ALG5 = biological target: T1, ALG5 (UniProt Q9Y673)
T1 sequence (whole entry): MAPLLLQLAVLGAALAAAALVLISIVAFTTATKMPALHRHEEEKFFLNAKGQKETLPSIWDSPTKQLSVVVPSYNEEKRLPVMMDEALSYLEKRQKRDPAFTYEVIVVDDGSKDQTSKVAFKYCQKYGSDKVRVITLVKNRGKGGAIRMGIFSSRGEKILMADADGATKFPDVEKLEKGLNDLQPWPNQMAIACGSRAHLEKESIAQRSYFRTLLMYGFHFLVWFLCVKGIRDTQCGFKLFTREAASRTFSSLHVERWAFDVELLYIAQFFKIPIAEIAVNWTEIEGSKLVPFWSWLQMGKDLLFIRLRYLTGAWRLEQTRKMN
Procedure, shortened: (§1)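 Values are fold changes against the detergent-processed vehicle, based on vsn-normalised intensities. Jurkat crude lysate was treated at eight concentrations from 0.1 to 10 mM (10 min at room temperature, then 3 min at 37 °C), solubilised with 0.8% NP40 and benzonase, ultracentrifuged and analysed by TMT-labelled LC-MS/MS over three independent experiments.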

DDX52 = biological target: T2, DDX52 (UniProt Q9Y2R4)
T2 sequence (whole entry): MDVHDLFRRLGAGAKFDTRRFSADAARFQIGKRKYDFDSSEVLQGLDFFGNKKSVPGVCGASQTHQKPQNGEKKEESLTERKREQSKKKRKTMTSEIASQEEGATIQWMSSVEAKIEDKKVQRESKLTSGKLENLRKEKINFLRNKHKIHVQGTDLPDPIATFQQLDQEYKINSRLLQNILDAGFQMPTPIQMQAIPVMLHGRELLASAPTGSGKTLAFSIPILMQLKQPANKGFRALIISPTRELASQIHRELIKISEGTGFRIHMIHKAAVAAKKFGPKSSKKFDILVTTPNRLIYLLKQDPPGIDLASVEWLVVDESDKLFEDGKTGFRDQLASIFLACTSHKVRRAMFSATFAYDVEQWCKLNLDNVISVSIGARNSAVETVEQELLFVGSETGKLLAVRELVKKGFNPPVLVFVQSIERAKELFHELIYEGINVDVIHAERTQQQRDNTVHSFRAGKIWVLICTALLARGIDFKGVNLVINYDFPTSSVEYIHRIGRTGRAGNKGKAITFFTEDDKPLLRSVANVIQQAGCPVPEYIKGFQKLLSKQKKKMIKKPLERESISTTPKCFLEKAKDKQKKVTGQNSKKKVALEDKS
Procedure, shortened: as §1

FHOD1 = biological target: T3, FHOD1 (UniProt Q9Y613)
T3 sequence (whole entry): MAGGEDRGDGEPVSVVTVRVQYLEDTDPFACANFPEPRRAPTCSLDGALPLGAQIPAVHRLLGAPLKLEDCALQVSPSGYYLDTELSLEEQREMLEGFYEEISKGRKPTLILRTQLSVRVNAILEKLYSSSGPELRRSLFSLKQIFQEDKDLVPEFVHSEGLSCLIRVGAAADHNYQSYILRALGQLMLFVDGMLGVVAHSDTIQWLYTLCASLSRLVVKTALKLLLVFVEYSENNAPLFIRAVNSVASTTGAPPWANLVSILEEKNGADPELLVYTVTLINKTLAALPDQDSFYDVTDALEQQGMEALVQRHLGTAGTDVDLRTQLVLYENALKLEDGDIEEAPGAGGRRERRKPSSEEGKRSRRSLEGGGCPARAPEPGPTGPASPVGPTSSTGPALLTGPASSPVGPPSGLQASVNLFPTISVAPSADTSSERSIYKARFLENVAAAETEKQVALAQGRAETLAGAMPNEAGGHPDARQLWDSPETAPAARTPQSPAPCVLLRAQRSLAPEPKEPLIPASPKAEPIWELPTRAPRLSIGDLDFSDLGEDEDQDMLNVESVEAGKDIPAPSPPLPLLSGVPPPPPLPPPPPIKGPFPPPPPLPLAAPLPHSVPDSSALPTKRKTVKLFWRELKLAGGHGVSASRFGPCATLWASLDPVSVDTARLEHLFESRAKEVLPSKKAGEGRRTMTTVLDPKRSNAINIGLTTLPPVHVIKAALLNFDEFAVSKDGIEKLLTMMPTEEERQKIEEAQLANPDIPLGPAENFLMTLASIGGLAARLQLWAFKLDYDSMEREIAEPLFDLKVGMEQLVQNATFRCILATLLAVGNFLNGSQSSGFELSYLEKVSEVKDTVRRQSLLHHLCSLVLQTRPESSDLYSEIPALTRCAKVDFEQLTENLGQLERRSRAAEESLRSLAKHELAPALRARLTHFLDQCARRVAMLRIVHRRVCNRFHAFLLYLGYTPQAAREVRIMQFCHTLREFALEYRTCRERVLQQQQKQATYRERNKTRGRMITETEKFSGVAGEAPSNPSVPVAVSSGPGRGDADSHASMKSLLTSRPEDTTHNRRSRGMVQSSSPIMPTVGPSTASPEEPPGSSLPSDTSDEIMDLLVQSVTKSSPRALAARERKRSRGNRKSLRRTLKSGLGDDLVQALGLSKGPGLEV
Procedure, shortened: as §1

UniProt Q9Y6I3|Q9Y6I3-3 = biological target: T4, UniProt Q9Y6I3|Q9Y6I3-3
T4 sequence (whole entry): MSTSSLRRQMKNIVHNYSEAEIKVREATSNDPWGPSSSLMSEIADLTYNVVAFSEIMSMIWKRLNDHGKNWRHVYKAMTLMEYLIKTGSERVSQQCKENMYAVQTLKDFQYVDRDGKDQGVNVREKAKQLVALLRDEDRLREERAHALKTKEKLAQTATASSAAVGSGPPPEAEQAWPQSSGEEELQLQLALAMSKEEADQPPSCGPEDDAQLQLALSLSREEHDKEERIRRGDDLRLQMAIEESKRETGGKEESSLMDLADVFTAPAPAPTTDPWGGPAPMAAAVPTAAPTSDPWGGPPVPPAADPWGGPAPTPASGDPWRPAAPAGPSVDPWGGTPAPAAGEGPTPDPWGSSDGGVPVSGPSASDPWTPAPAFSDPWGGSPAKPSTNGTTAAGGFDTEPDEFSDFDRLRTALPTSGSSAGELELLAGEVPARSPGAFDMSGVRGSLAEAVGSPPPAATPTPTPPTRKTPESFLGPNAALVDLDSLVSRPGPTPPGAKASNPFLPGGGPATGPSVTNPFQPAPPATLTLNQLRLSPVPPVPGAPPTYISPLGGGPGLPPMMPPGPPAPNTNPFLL
Procedure, shortened: as §1

[1] = biological target: T5, UniProt Q9Y6M7-13|Q9Y6M7-6|Q9Y6M7-9|Q9Y6M7-5|A0A0A0MST8
T5 sequence (whole entry): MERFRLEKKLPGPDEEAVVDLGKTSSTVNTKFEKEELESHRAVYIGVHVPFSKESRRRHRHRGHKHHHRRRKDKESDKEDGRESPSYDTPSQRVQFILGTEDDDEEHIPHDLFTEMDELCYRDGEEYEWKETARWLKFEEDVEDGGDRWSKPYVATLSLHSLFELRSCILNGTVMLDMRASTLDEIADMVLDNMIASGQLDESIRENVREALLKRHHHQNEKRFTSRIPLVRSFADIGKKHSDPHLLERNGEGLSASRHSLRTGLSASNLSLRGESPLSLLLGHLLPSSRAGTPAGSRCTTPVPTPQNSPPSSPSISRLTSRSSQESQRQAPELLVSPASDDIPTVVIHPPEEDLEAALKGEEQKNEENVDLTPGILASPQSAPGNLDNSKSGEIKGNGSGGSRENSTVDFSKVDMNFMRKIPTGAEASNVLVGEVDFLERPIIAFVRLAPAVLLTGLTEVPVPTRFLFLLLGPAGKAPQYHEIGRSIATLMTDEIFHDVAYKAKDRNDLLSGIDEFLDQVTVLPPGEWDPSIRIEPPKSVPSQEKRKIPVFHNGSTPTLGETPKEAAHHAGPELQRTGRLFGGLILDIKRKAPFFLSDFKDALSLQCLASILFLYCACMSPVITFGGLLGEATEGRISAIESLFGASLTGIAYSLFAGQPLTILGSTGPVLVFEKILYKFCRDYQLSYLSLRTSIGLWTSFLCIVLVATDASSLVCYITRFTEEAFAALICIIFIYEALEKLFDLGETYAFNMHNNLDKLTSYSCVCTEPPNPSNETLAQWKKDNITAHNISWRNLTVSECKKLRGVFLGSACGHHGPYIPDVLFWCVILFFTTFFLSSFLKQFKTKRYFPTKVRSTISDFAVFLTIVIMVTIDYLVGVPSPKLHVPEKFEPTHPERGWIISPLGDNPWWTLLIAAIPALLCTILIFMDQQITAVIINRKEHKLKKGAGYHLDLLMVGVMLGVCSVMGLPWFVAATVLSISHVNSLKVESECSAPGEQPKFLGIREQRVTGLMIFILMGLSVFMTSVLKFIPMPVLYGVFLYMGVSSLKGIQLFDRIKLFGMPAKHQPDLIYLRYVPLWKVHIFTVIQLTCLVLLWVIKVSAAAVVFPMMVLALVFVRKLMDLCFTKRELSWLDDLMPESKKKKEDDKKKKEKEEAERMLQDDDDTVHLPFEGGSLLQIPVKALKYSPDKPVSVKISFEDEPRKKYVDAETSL
Procedure, shortened: as §1

Q: What does the source list for `Nc1ncnc2c1ncn2[C@@H]1O[C@H](COP(=O)(O)OP(=O)(O)OP(=O)(O)O)[C@@H](O)[C@H]1O` [adenosine triphosphate]?
A: NP40-soluble protein abundance (ALG5; concentration: 1mM): 1.03 ± 0.089; NP40-soluble protein abundance (ALG5; concentration: 2mM): 1.02 ± 0.074; NP40-soluble protein abundance (ALG5; concentration: 4mM): 1.03 ± 0.088; NP40-soluble protein abundance (ALG5; concentration: 6mM): 0.97 ± 0.13; NP40-soluble protein abundance (ALG5; concentration: 8mM): 1.03 ± 0.1; NP40-soluble protein abundance (ALG5; concentration: 10mM): 1.02 ± 0.058; NP40-soluble protein abundance (DDX52; concentration: 1mM): 1.11 ± 0.11; NP40-soluble protein abundance (DDX52; concentration: 2mM): 1.16 ± 0.17; NP40-soluble protein abundance (DDX52; concentration: 4mM): 1.31 ± 0.27; NP40-soluble protein abundance (DDX52; concentration: 6mM): 1.41 ± 0.23; NP40-soluble protein abundance (DDX52; concentration: 8mM): 1.51 ± 0.37; NP40-soluble protein abundance (DDX52; concentration: 10mM): 1.71 ± 0.49; NP40-soluble protein abundance (FHOD1; concentration: 1mM): 0.963 ± 0.062; NP40-soluble protein abundance (FHOD1; concentration: 2mM): 1.01 ± 0.085; NP40-soluble protein abundance (FHOD1; concentration: 4mM): 1.02 ± 0.058; NP40-soluble protein abundance (FHOD1; concentration: 6mM): 1.01 ± 0.078; NP40-soluble protein abundance (FHOD1; concentration: 8mM): 0.952 ± 0.068; NP40-soluble protein abundance (FHOD1; concentration: 10mM): 0.96 ± 0.055; NP40-soluble protein abundance (UniProt Q9Y6I3|Q9Y6I3-3; concentration: 1mM): 0.932 ± 0.045; NP40-soluble protein abundance (UniProt Q9Y6I3|Q9Y6I3-3; concentration: 2mM): 0.915 ± 0.018; NP40-soluble protein abundance (UniProt Q9Y6I3|Q9Y6I3-3; concentration: 4mM): 0.915 ± 0.023; NP40-soluble protein abundance (UniProt Q9Y6I3|Q9Y6I3-3; concentration: 6mM): 0.927 ± 0.037; NP40-soluble protein abundance (UniProt Q9Y6I3|Q9Y6I3-3; concentration: 8mM): 0.907 ± 0.029; NP40-soluble protein abundance (UniProt Q9Y6I3|Q9Y6I3-3; concentration: 10mM): 0.894 ± 0.014; NP40-soluble protein abundance ([1]; concentration: 1mM): 1.05 ± 0.022; NP40-soluble protein abundance ([1]; concentration: 2mM): 1.03 ± 0.026; NP40-soluble protein abundance ([1]; concentration: 4mM): 1.05 ± 0.036; NP40-soluble protein abundance ([1]; concentration: 6mM): 1.04 ± 0.032; NP40-soluble protein abundance ([1]; concentration: 8mM): 1.06 ± 0.024; NP40-soluble protein abundance ([1]; concentration: 10mM): 1.02 ± 0.034
